Screening data deposited in PubChem by several laboratories.
Rows were chosen to be rich in hits. Some 4.6% of all compounds tested hit in one or more screens of this group.
TIM10 inh: TIM10 yeast growth inhibition. 330,000 compounds, 1.4% hits. S. cerevisiae TIM10 strain growth, BacTiter-Glo luminescence, 24 h. inhibition, % at 10 µM;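 active means inhibition of 40% or more at the single tested concentration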;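 further: wild-type TIM10 isogenic control strain grown at permissive 25 °C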
SKKanGAS inh: blocks kanamycin growth of S. pyogenes SKKanGAS strain | BacTiter-Glo, 6 h | 300,000 compounds, 1.3% hits | AID 1662 | inhibition, % at 7.5 µM;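 active means mean replicate score, as percent of positive control median, at least 50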;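 further: strain carries kanamycin resistance gene driven by streptokinase promoter and grows in 40 µg/ml kanamycin; loss of luminescence reflects streptokinase promoter inhibition or plain growth inhibition; 0% = median of DMSO wells and 100% = positive control at its reference dose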
tim23-1 inh: tim23-1 yeast growth inhibition; S. cerevisiae tim23-1 growth, BacTiter-Glo luminescence, 24 h; 330,000 compounds, 1.3% hits; inhibition, % at 20 µM;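 active means growth inhibition of the mutant yeast at or above 50%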;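 further: temperature-sensitive mutant grown at 25 °C; plate controls were DMSO-treated mutant yeast for no effect and medium wells lacking yeast for full effect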
tim10-1 inh: inhibits growth of tim10-1 mutant yeast. S. cerevisiae tim10-1 ts strain growth, BacTiter-Glo, 24 h. inhibition, % at 20 µM. 330,000 compounds, 2.2% hits. AID 463190;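 active means inhibition of at least 40%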;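 further: mutant grown at 25 °C; 0% = DMSO wells with yeast and 100% = wells holding no yeast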
NLRP3 yeast inh: NALP3 inhibition in yeast. Yeast reconstituted NLRP3/ASC/caspase-1, beta-gal luminescence, 24 h. inhibition, % at 10 µM. 330,000 compounds, 0.39% hits;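 active means inhibition of 50% or more; inactive means inhibition below 50%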;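 further: plate controls were induced DMSO wells for no effect and uninduced yeast grown without galactose for full effect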
tim23-1 conf: confirmation of tim23-1 mutant yeast growth inhibitors; shares compounds with tim23-1 inh; S. cerevisiae tim23-1 growth, BacTiter-Glo luminescence, 24 h; inhibition, % at 20 µM; 4,400 compounds, 83% hits; AID 463218;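 active means inhibition above about 39% in either of two replicate wells at 20 µM, limit read from the data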;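 further: temperature-sensitive tim23-1 mutant grown at 25 °C; 0% = DMSO wells with yeast and 100% = medium wells without yeast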
Numbers without * were called inactive; / = no result given.

SMILES	TIM10 inh	SKKanGAS inh	tim23-1 inh	tim10-1 inh	NLRP3 yeast inh	tim23-1 conf
Cc1ccc(OCC(=O)N/N=C\c2ccc(C)o2)c([N+](=O)[O-])c1	/	3	/	/	/	/
Cc1ccc(CNC(=O)CSc2nc3ccsc3c(=O)n2Cc2ccc(C(=O)O)cc2)cc1	14	16	16	9	6	/
Cc1cccc(C(=O)NNC(=O)c2ccccc2O)c1	-1	8	1	12	25	/
COc1cccc(Nc2nc(-c3sc(N)nc3C)cs2)c1	10	35	23	15	22	/
O=C(C1=C(O)C(=O)N(c2ncccn2)C1c1ccc(Cl)c(Cl)c1)c1ccco1 (centres undefined)	20	37	58*	14	5	41*
Cc1cccc(Nc2nc(-c3ccc(O)c(O)c3)cs2)n1	19	2	12	2	11	/
COc1ccccc1-c1nc2cc(Cl)ccc2c(=O)n1O	10	4	3	-15	9	/
COc1ccc(NC(=O)COC(=O)c2cccn2C)cc1S(=O)(=O)N1CCCCC1	-1	/	0	-3	4	/
N/C(=N\OC(=O)c1ccccc1Cl)c1cccnc1	13	-6	15	10	11	/
Cc1cc(C)n(CCC(=O)N/N=C/c2c(O)ccc3ccccc23)n1	19	3	54*	-4	1	51*
O=C(Oc1ccc2ccc(O)cc2c1)c1ccccc1Cl	37	4	63*	19	36	52*
CCCn1c(SCC(=O)N2CCN(S(=O)(=O)c3ccc(Cl)cc3)CC2)n[nH]c1=O	2	3	58*	6	-6	0
CCCOc1ccc(-c2csc(N)n2)cc1[N+](=O)[O-]	32	-3	57*	21	35	57*
CCC(C)c1ccc(NC(=O)C2CC3CCC2C3)cc1 (centres undefined)	39	2	52*	24	20	51*
Nc1ccc(N=Nc2ccccc2O)c(N)c1	22	10	55*	25	42	46*
CC(=O)N1CCN(c2ccccc2NC(=O)COc2ccccc2C)CC1	12	-1	25	3	25	/
CCOc1ccc(NCc2cc3c(C(C)(C)C)nn(-c4ccccc4)c3[nH]c2=O)cc1	32	-7	58*	22	46	55*
Cc1ccc(C(C)C)c2c1C(c1ccc3c(c1)OCO3)CC(=O)O2 (centres undefined)	10	/	60*	28	/	39*
O=C(N/C(=C\c1ccco1)C(=O)N1CCCC1)c1cccs1	11	3	52*	9	7	3
COc1ccc(-n2c(SCC(=O)Nc3cccc4ccccc34)nc(O)cc2=O)cc1	-6	32	9	-2	-22	/
CSc1ccc(OCC(=O)Nc2ccc(N3CCOCC3)c(Cl)c2)cc1	3	-3	-5	-1	32	/
CCCCNC1=CC(=O)C(=O)c2ccccc21	22	1	55*	-3	9	56*
O=C(N/N=C/c1ccco1)c1ccccc1OCc1ccc(Br)cc1	28	5	47	26	5	/
Cc1nnsc1S(=O)c1ccccc1Cl (centres undefined)	-3	-3	-3	8	-15	/
O=C1/C(=C/c2ccc(Br)cc2)Oc2cc(O)ccc21	29	5	56*	19	15	51*
SMILES	TIM10 inh	SKKanGAS inh	tim23-1 inh	tim10-1 inh	NLRP3 yeast inh	tim23-1 conf
COc1ccccc1C(=O)NC(=S)Nc1cccc2cc(O)ccc12	19	11	54*	33	26	46*
Cn1c(=NC(=O)C(C)(C)C)sc2cccc(F)c21	-10	-2	19	2	35	/
Oc1c(Br)cc(Br)cc1CNc1cccc2cccnc12	26	89*	57*	27	19	62*
O=C(NC(Cc1ccccc1)C(=O)O)/C(=C\c1ccc(Cl)cc1)NC(=O)c1ccco1 (centres undefined)	2	-3	3	6	8	/
CC[C@]12c3[nH]c4ccc(Cl)cc4c3CCN1C(=O)[C@@H](CC(=O)NCCC1=CCCCC1)C[C@@H]2C(=O)N1CCN(C(=O)c2ccco2)CC1	-6	/	36	23	/	/
NS(=O)(=O)c1ccc(N2N=C(c3ccccc3)CC2c2cccc(Cl)c2)cc1 (centres undefined)	17	/	53*	24	/	31
